Source: PubChem BioAssay
CHX counter = Cycloheximide Counterscreen for Small Molecule Inhibitors of Shiga Toxin | cell reporter, cycloheximide protein synthesis inhibition counterscreen | max response, % | 12% of 300,000 active | AID 2314, 2010; in the data active means max response mostly above about 13%, no sharp cut-off; inactive means mostly below about 14%; further: read at 38.3 µM for the half of the compounds with a filed dose
Shiga toxin inh = A qHTS for Small Molecule Inhibitors of Shiga Toxin; inhibition, % at 38.7 µM; Vero cells, Shiga toxin protein synthesis inhibition reporter; 9.2% of 290,000 active; in the data active means inhibition mostly above about 28%, no sharp cut-off; inactive means mostly below about 43%
NS1 inh = qHTS Assay for Inhibitors of Influenza NS1 Protein Function; Potency, µM (highest dose often 46.1 µM); 0.4% of 270,000 active; further: actives are rising curves; nearly all actives have a fitted effect of over 50% in size
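Read-out: OD600 growth recovery of NS1-expressing budding yeast. Cells grown overnight at 30C in -URA glucose medium, washed, resuspended and diluted 1:100 in 2% galactose assay medium, pH 6.0. Same strain lacking NS1 served as positive control.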
Pf growth 48h = Primary qHTS for delayed death inhibitors of the malarial parasite plastid, 48 hour incubation. P. falciparum luciferase growth in erythrocytes, 48 h. Potency, µM (titrated, usually from 28.7 µM), most hits filed as inhibitors. 5.9% of 310,000 active. AID 504832, 2011; active means well fitted inhibition curve with a large enough effect; inconclusive means small, poorly fitted or top-dose-only effect, or another doubt; inactive means no such curve, though single readings can be large or run the other way
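Here the parasites carry a stable luciferase gene and grow inside erythrocytes in Albumax-based RPMI medium with compound for one erythrocytic cycle. Activity is scored as loss of luminescent signal.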
Pf growth 96h = Primary qHTS for delayed death inhibitors of the malarial parasite plastid, 96 hour incubation | P. falciparum luciferase reporter growth, 96 h | Potency, µM (series often up to 28.7 µM), usual class: inhibitors | 6.9% of 320,000 active | AID 504834, 2011; active means well fitted inhibition curve with a large enough effect; inconclusive means small, poorly fitted or top-dose-only effect, or another doubt; inactive means no such curve, though single readings can be large or run the other way
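Delayed-death screen, second-generation endpoint: infected erythrocytes, 2% hematocrit, 0.05% parasitemia final; 96 hours at 37 C, 5% CO2; luciferase detection reagent; luminescence decrease equals reduced growth.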
SARS PLP yeast = qHTS of Yeast-based Assay for SARS-CoV PLP | S. cerevisiae expressing SARS-CoV PLpro, growth rescue | Potency, µM (highest dose often 32.9 µM), hits mostly activators | 0.19% of 330,000 active | AID 485353, 2010; further: nearly all actives have a fitted effect of over 55% in size
Large screens that a line does not name were inactive. Shown are actives, neighbours in structure and some others; about 21% of the full set was active somewhere. Unless noted, the call rests on the fitted dose curve.

CC1CCCCC1NC(=O)c1cc(S(=O)(=O)N2CCCCC2)ccc1N1CCOCC1 (stereo unspecified)	Pf growth 48h inconclusive, Pf growth 96h inconclusive (no result: CHX counter, Shiga toxin inh, NS1 inh)
COc1cc(NC(=O)CSc2nnc3c(n2)[nH]c2ccc(S(=O)(=O)NC(C)C)cc23)cc(OC)c1OC	none (no result: NS1 inh)
O=C(CCC1CCCN(C(=O)c2ccc3c(c2)OCO3)C1)NCc1ccc(F)c(F)c1 (stereo unspecified)	CHX counter 15, Shiga toxin inh 41, Pf growth 48h inconclusive, Pf growth 96h inconclusive
CC(OC(=O)[C@@H]1CCCN1C(=O)c1cccs1)C(=O)Nc1cccc([N+](=O)[O-])c1 (stereo partly specified)	none (no result: CHX counter, Shiga toxin inh, NS1 inh, Pf growth 48h, Pf growth 96h)
Cc1ccc(CNS(=O)(=O)c2c(C)[nH]c(=O)[nH]c2=O)cc1	none
CCCCn1c(N)c(N(Cc2ccccc2OC)C(=O)C(C)Oc2ccc(Cl)cc2)c(=O)[nH]c1=O (stereo unspecified)	Pf growth 48h inconclusive, Pf growth 96h inconclusive
COC(=O)c1ccc(CSc2nc3ccc(S(=O)(=O)N4CCOCC4)cc3[nH]2)cc1	Pf growth 48h inconclusive, Pf growth 96h inconclusive
COc1ccc(C(=O)N/C(=C\c2ccco2)C(=O)NCc2ccco2)cc1	SARS PLP yeast inconclusive
CCCCC(=O)Nc1cccc(NC(=O)c2ccc(Br)o2)c1	none
O=C(c1cccc(N2C(=O)C3CC=CCC3C2=O)c1)N1CCCc2ccccc21 (stereo unspecified)	CHX counter 35.5, Shiga toxin inh 74.5 (no result: NS1 inh)
Cc1c(C(=O)Nc2ccccc2)oc2c1C(=O)CC(C)(C)C2	CHX counter 33.0, Shiga toxin inh 81.8 (no result: Pf growth 96h)
C[C@@H]1C(=O)O[C@@H]1[C@@H](C)CO[Si](c1ccccc1)(c1ccccc1)C(C)(C)C	none (no result: NS1 inh, Pf growth 48h, Pf growth 96h, SARS PLP yeast)
CN(NC(=O)c1ccccc1Cl)c1ncc(C(F)(F)F)cc1Cl	none
COc1ccc(C2=NN(C(=O)c3cccs3)C(c3ccc(OC)cc3)C2)cc1 (stereo unspecified)	CHX counter 13.3, Pf growth 48h inconclusive, Pf growth 96h inconclusive
Cn1/c(=N/N=C/c2ccc(N3CCOCC3)cc2)sc2ccccc21	CHX counter 36.9, Shiga toxin inh 71.4 (no result: NS1 inh)
Cc1ccc(S(=O)(=O)Nc2cccc3cccnc23)cc1	Pf growth 96h 3.7µM (no result: Pf growth 48h)
C#CCOCCOCCOCCNc1nc(N2CCN(C(=O)CCCCCCCCCCNC(=O)Cn3cc(C[C@@H](C)O)nn3)CC2)nc(N2CCN(C(=O)CCCCCCCCCCNC(=O)[C@H](CCCN=C(N)N)n3cc(C[C@@H](C)CC)nn3)CC2)n1	Pf growth 48h 1.3µM, Pf growth 96h 1µM (no result: CHX counter, Shiga toxin inh, NS1 inh)
CNC(=S)N1CCN(S(=O)(=O)c2ccc3ccccc3c2)CC1	none
CCOc1ccc(CN(C)C(=O)c2ccc(S(=O)(=O)N(C)c3ccccc3OC)cc2)cc1	Pf growth 48h 13µM, Pf growth 96h inconclusive (no result: CHX counter, Shiga toxin inh, NS1 inh)
COC(=O)c1cccc(NC(=O)Cc2nc(-c3ccccc3)sc2-c2ccc(C)cc2)c1	Pf growth 48h inconclusive
OCCNc1nc2ccccc2nc1NCCO	none
CCOc1ccc(NC(=O)c2ccccc2SC)cc1	CHX counter 50, Shiga toxin inh 59
Cn1cccc1C(=O)C(=O)Nc1cc(Cl)cc(Cl)c1	Pf growth 96h inconclusive
CC1C/C(=C/c2ccccn2)C(=O)/C(=C/c2ccccn2)C1 (stereo unspecified)	Pf growth 48h 2.62µM, Pf growth 96h inconclusive (no result: NS1 inh)
c1ccc([C@H](CCN2CCCC2)c2ccccn2)cc1	none (no result: CHX counter, Shiga toxin inh, Pf growth 48h, Pf growth 96h, SARS PLP yeast)
CCOC(=O)c1[nH]c2ccc(OC)cc2c1NC(=O)c1cccc(OC)c1	Pf growth 96h inconclusive
CC(=O)c1ccc(-n2ccnc2)cc1	Pf growth 96h inconclusive
Cc1ccc(C(=O)/C=C/c2ccc3c(c2)OCCO3)c(O)c1	CHX counter 39.9, Shiga toxin inh 86.5
CCCn1c(C)cc(C(=O)COC(=O)c2ccc(Cl)c(S(=O)(=O)N3CCCC3)c2)c1C	CHX counter 31, Shiga toxin inh 142, Pf growth 96h inconclusive
CCN(CC)S(=O)(=O)c1ccc(Cl)c(NC(=O)COC(=O)c2ccc([N+](=O)[O-])o2)c1	Pf growth 96h inconclusive
Cc1ccc(S(=O)(=O)NNC(=S)Nc2ccc(Cl)cc2)cc1	none
Cc1ccccc1COc1ccc(/C=N/NC(=O)c2nnn(-c3nonc3N)c2CN2CCC(C)CC2)cc1	CHX counter 21, Pf growth 48h inconclusive, Pf growth 96h inconclusive
CC(C)c1ccc(NC(=S)N2CCN(Cc3ccccc3)CC2)cc1	CHX counter 12 (no result: NS1 inh)
Cc1ccccc1-n1ncc2c1CC(C)(C)CC2NC(=O)CCCN1CCCC1=O (stereo unspecified)	none
O=C(CN1CCN(C(=O)c2ccccc2)CC1)Nc1cccc(S(=O)(=O)N2CCCC2)c1	Pf growth 48h inconclusive, Pf growth 96h inconclusive (no result: CHX counter, Shiga toxin inh, NS1 inh)
C#CCOCCOCCOCCNc1nc(N2CCN(C(=O)[C@H]([C@@H](C)CC)n3cc(CCCN=C(N)N)nn3)CC2)nc(N2CCN(C(=O)[C@H](Cc3ccc(O)cc3)n3cc(CCO)nn3)CC2)n1	Pf growth 96h inconclusive
O=C(O)c1cc(N/N=C/c2ccc3c(c2)OCO3)ccc1Cl	CHX counter 80, Shiga toxin inh active (no result: NS1 inh)
FC(F)(F)c1cccc(CNC(=S)Nc2ccccc2)c1	Pf growth 48h inconclusive, Pf growth 96h inconclusive
O=C(NCCc1c[nH]c2ccccc12)C(=O)NCC(c1ccco1)N1CCN(c2ccccc2F)CC1 (stereo unspecified)	Pf growth 96h inconclusive
CNCCCOc1cccc(Oc2ccccc2)c1	CHX counter 34, Shiga toxin inh 100, Pf growth 48h inconclusive
Cn1c(SCC(=O)NC2CCS(=O)(=O)C2)nnc1-c1ccco1 (stereo unspecified)	none (no result: CHX counter, Shiga toxin inh, NS1 inh)
C=CCOc1ccccc1CN1CCC(n2nccc2NC(=O)c2ccccc2)CC1	none
O=c1cc(-c2ccccc2)n(S(=O)(=O)c2ccccc2)o1	CHX counter 16.5 (no result: Pf growth 96h)
CCNc1nc(NCC)nc(C(=O)OCCO)n1	none (no result: Pf growth 48h)
Cc1ccc(-c2cc3nc4c(c(=O)n3[nH]2)CCCC4)cc1	none (no result: CHX counter, Shiga toxin inh, Pf growth 48h, Pf growth 96h, SARS PLP yeast)
N/C(=N\OC(=O)CC1CCCCC1)c1cccc([N+](=O)[O-])c1	CHX counter 35, Shiga toxin inh 83
Cc1cc(C)cc(NC(=O)CCc2c(C)nn(-c3ccc(N4CCCCC4)nn3)c2C)c1	CHX counter 48, Shiga toxin inh 51
O=C(NCc1ccco1)C(=O)c1c[nH]c2ccccc12	CHX counter 31.0, Shiga toxin inh 54.0
Cc1ccccc1NC(=O)c1ccc(Cl)c(NC(=O)c2cccnc2)c1	none
COc1ccc(Oc2nc(SC)nc3ccccc23)cc1	none
Cc1nc2nc(SCC(=O)NCCCN3CCCCC3)nn2c(C)c1Cc1ccccc1	Pf growth 48h inconclusive
CCCCCC(=O)Nc1cc(S(=O)(=O)N2CCOCC2)ccc1N1CCN(C)CC1	none
CCCSc1cc(=O)n(-c2ccc(F)cc2)nc1C(=O)OCC	none
C/C(=N/NC(=O)CN1CCN(Cc2ccccc2Cl)CC1)c1ccco1	Pf growth 48h inconclusive, Pf growth 96h inconclusive
O=C(Nc1ccc2c(c1)oc1ccccc12)c1ccncc1	CHX counter 50.9, Shiga toxin inh 67.5, Pf growth 96h inconclusive
CCOC(=O)N1CCN(CCC(=O)Nc2ccc(F)c(F)c2)CC1	Pf growth 48h inconclusive, Pf growth 96h 15µM
Cc1ccccc1NCC(=O)N/N=C\c1ccc2c(c1)OCO2	none
CC(C)NC(=O)CN1CCC(c2ccccc2)C(O)C1 (stereo unspecified)	none
COc1cc(C(=O)n2nc(C)cc2C)ccc1O	none (no result: Pf growth 96h)
O=C(c1cccc([N+](=O)[O-])c1)N1CCCC(C(=O)N2CCN(c3ccccc3)CC2)C1 (stereo unspecified)	none
